From PubChem BioAssay (NCATS)
Results filed as inconclusive are left out. Entries that show only a call come without a potency. The source made the active and inactive calls. Calls follow the shape of the dose curve; as a rule, active = well fitted curve in the direction sought with a large enough effect; inconclusive = small, poorly fitted or top-dose-only effect, or another doubt; inactive = no such curve, though single readings can be large; an effect the other way counts as inactive or inconclusive.

Biological target: Aldehyde dehydrogenase, mitochondrial (Homo sapiens) (UniProt P05091)
Assay: qHTS for Inhibitors of the Aldehyde Dehydrogenase Family (ALDH2) Primary screen (AID 2061308); also: nearly all actives have a fitted effect of over 55% in size
Details: ALDH2 enzyme inhibition qHTS, 1536-well; series mostly up to 56 µM

Row | SMILES | Potency
1 | CC(C)(C)c1ccc(CSc2nc3ncc(Br)cc3[nH]2)cc1 | inactive
2 | CN(C)CC1CCN(C2CCN(C(=O)c3cccc(-c4cc(O)c5ncccc5c4)c3)CC2)CC1 | inactive
3 | CCOC(=O)C1CCN(C(=O)C(C)(C)NC(=O)Nc2ccc3c(c2)CCC3)CC1 | inactive
4 | COc1cc(OC)cc(-c2nnc3n2N=C(c2ccc(OC)cc2OC)CS3)c1 | inactive
5 | N#Cc1nc(Nc2cc(F)cc(F)c2)nc(Nc2cc(F)cc(F)c2)n1 | inactive
6 | COc1ccc(C2=Nn3c(nnc3-c3ccccc3C(F)(F)F)SC2)cc1OC1CCOC1 (stereo not given) | inactive
7 | COc1cc(O)c(C(CC(=O)N2CCC(c3ccccc3)CC2)c2ccc3c(c2)OCO3)c(OC)c1 (stereo not given) | inactive
8 | Cc1cccc(C(=O)NC2CCN(C#N)CC2)c1 | inactive
9 | COc1ccc(CCC(=O)c2c(O)cc(O)cc2O[C@@H]2O[C@H](CO)[C@@H](O)[C@H](O)[C@H]2O)cc1 | inactive
10 | Cc1cc(C)n2ncc(C(=O)Nc3ccc(C(F)(F)F)cc3)c2n1 | inactive
11 | CC(=O)Nc1sc2c(c1-c1ccc(C)cc1)CCNC2 | inactive
12 | O=S(=O)(NCCNc1nc(-c2ccco2)nc2ccccc12)c1ccccc1 | inactive
13 | Cc1cc2c(s1)c1cnn(Cc3ccc(OC(F)F)cc3)c(=O)c1n2C | inactive
14 | Cc1cc2c(s1)c1cnn(Cc3ccccc3C)c(=O)c1n2C | inactive
15 | COc1ccc(-n2ncc3c2CCCC3NC(=O)c2ccc3ncccc3c2)cc1 (stereo not given) | inactive
16 | O=[N+]([O-])c1cccc(CSc2nc3ncc(Br)cc3[nH]2)c1 | inactive
17 | COC(=O)c1ccc(Nc2nc(-c3ccncc3)nc3ccccc23)cc1OC | inactive
18 | Cc1cc(N[S+](=O)([O-])c2cc3c(cc2F)NC(=O)CC3)ccc1Br | inactive
19 | O=C(NCCc1ccc2c(c1)OCO2)c1cc2sccc2[nH]1 | inactive
20 | CCCCN(C)C(=O)Cn1nc(-c2ccc(C(C)(C)C)cc2)ccc1=O | inactive

Row | SMILES | Potency
21 | CCOC(=O)c1ccc(-c2ccc3ncnc(NCc4csc(C)n4)c3c2)o1 | inactive
22 | O=C(Nc1ccccc1)Nc1nc(Nc2cc(F)cc(F)c2)nc(NC2CCCC2)n1 | inactive
23 | CCOc1ccc(C(=O)Nc2ccc(-c3nc4ccccc4s3)cc2)cc1[N+](=O)[O-] | inactive
24 | CC(C)c1cc(C(=O)N2CC[C@H](NC(=O)C3CC3)C2)n[nH]1 | inactive
25 | Clc1ccc2ncc(-c3cccc(NC4CCNCC4)n3)n2c1 | inactive
26 | CCOC(=O)C1CCN(C(=O)C2(NC(=O)Nc3ccccc3Cl)CC2)CC1 | inactive
27 | O=C(Cn1cc(CN(Cc2ccccc2)Cc2ccccc2)nn1)Nc1cc(C(F)(F)F)ccc1Cl | inactive
28 | Cc1cccc(CNc2ccnc(-c3ccccc3C)n2)c1 | inactive
29 | Cc1ccnc(NC(=S)NC2CN(c3cccc(C(F)(F)F)c3)C2)c1 | inactive
30 | C(=C/c1cccs1)/c1ccncc1 | inactive
31 | Cc1nc(NCc2ccccc2)c2nc(-c3ccccc3)n(CCN3CCCC3)c2n1 | inactive
32 | Cc1cccc(CNc2ccc(S(=O)(=O)Nc3nccs3)cc2)c1O | inactive
33 | CNc1nc(-c2cccc3ccccc23)ccc1C#N | inactive
34 | C[C@H]1CC[C@@]2(OC1)O[C@H]1CC3[C@@H]4CC[C@@H]5C[C@@H](O[C@@H]6O[C@H](CO)[C@@H](O[C@@H]7O[C@@H](C)[C@H](O)[C@@H](O)[C@H]7O)[C@H](O)[C@H]6O[C@@H]6O[C@H](CO)[C@@H](O)[C@H](O)[C@H]6O)CC[C@]5(C)C4CC[C@]3(C)[C@H]1[C@@H]2C (stereo not given in full) | inactive
35 | O=C(OCC#CCSc1nnc(-c2cccc3ccccc23)o1)c1ccc(F)c(F)c1 | inactive
36 | COc1cccc(C2c3c(ncn(-c4ccc(C(C)(C)C)cc4)c3=N)Oc3ccc4ccccc4c32)c1 (stereo not given) | inactive
37 | O=C(O)c1ccc(O)c2ncc(NC3CCNCC3)cc12 | inactive
38 | Cc1cccc(Nc2nn3c(=O)c4ccccc4nc3s2)c1 | inactive
39 | O=S(=O)(Nc1ccccc1)c1ccc(NCc2cccc(Cl)c2O)cc1 | inactive
40 | O=C(OCC#CCSc1nnc(-c2cccc3ccccc23)o1)c1sc2ccccc2c1Cl | inactive

Biological target: Retinaldehyde dehydrogenase 3 (Homo sapiens) (UniProt P47895)
Assay: qHTS for Inhibitors of the Aldehyde Dehydrogenase Family (ALDH1A3) Primary screen (AID 2061315)
Details: ALDH inhibition qHTS; series mostly up to 56 µM

Row | SMILES | Potency
41 | CC(C)(C)c1ccc(CSc2nc3ncc(Br)cc3[nH]2)cc1 | inactive
42 | CN(C)CC1CCN(C2CCN(C(=O)c3cccc(-c4cc(O)c5ncccc5c4)c3)CC2)CC1 | inactive
43 | CCOC(=O)C1CCN(C(=O)C(C)(C)NC(=O)Nc2ccc3c(c2)CCC3)CC1 | inactive
44 | COc1cc(OC)cc(-c2nnc3n2N=C(c2ccc(OC)cc2OC)CS3)c1 | inactive
45 | N#Cc1nc(Nc2cc(F)cc(F)c2)nc(Nc2cc(F)cc(F)c2)n1 | inactive
46 | COc1ccc(C2=Nn3c(nnc3-c3ccccc3C(F)(F)F)SC2)cc1OC1CCOC1 (stereo not given) | inactive
47 | COc1cc(O)c(C(CC(=O)N2CCC(c3ccccc3)CC2)c2ccc3c(c2)OCO3)c(OC)c1 (stereo not given) | inactive
48 | Cc1cccc(C(=O)NC2CCN(C#N)CC2)c1 | inactive
49 | COc1ccc(CCC(=O)c2c(O)cc(O)cc2O[C@@H]2O[C@H](CO)[C@@H](O)[C@H](O)[C@H]2O)cc1 | inactive
50 | Cc1cc(C)n2ncc(C(=O)Nc3ccc(C(F)(F)F)cc3)c2n1 | inactive
51 | CC(=O)Nc1sc2c(c1-c1ccc(C)cc1)CCNC2 | inactive
52 | O=S(=O)(NCCNc1nc(-c2ccco2)nc2ccccc12)c1ccccc1 | inactive
53 | Cc1cc2c(s1)c1cnn(Cc3ccc(OC(F)F)cc3)c(=O)c1n2C | inactive
54 | Cc1cc2c(s1)c1cnn(Cc3ccccc3C)c(=O)c1n2C | inactive
55 | COc1ccc(-n2ncc3c2CCCC3NC(=O)c2ccc3ncccc3c2)cc1 (stereo not given) | inactive
56 | O=[N+]([O-])c1cccc(CSc2nc3ncc(Br)cc3[nH]2)c1 | inactive
57 | COC(=O)c1ccc(Nc2nc(-c3ccncc3)nc3ccccc23)cc1OC | inactive
58 | Cc1cc(N[S+](=O)([O-])c2cc3c(cc2F)NC(=O)CC3)ccc1Br | inactive
59 | O=C(NCCc1ccc2c(c1)OCO2)c1cc2sccc2[nH]1 | inactive
60 | CCCCN(C)C(=O)Cn1nc(-c2ccc(C(C)(C)C)cc2)ccc1=O | inactive

Row | SMILES | Potency
61 | CCOC(=O)c1ccc(-c2ccc3ncnc(NCc4csc(C)n4)c3c2)o1 | inactive
62 | O=C(Nc1ccccc1)Nc1nc(Nc2cc(F)cc(F)c2)nc(NC2CCCC2)n1 | inactive
63 | CCOc1ccc(C(=O)Nc2ccc(-c3nc4ccccc4s3)cc2)cc1[N+](=O)[O-] | inactive
64 | CC(C)c1cc(C(=O)N2CC[C@H](NC(=O)C3CC3)C2)n[nH]1 | inactive
65 | Clc1ccc2ncc(-c3cccc(NC4CCNCC4)n3)n2c1 | inactive
66 | CCOC(=O)C1CCN(C(=O)C2(NC(=O)Nc3ccccc3Cl)CC2)CC1 | inactive
67 | O=C(Cn1cc(CN(Cc2ccccc2)Cc2ccccc2)nn1)Nc1cc(C(F)(F)F)ccc1Cl | inactive
68 | Cc1cccc(CNc2ccnc(-c3ccccc3C)n2)c1 | inactive
69 | Cc1ccnc(NC(=S)NC2CN(c3cccc(C(F)(F)F)c3)C2)c1 | inactive
70 | C(=C/c1cccs1)/c1ccncc1 | inactive
71 | Cc1nc(NCc2ccccc2)c2nc(-c3ccccc3)n(CCN3CCCC3)c2n1 | inactive
72 | Cc1cccc(CNc2ccc(S(=O)(=O)Nc3nccs3)cc2)c1O | inactive
73 | CNc1nc(-c2cccc3ccccc23)ccc1C#N | inactive
74 | C[C@H]1CC[C@@]2(OC1)O[C@H]1CC3[C@@H]4CC[C@@H]5C[C@@H](O[C@@H]6O[C@H](CO)[C@@H](O[C@@H]7O[C@@H](C)[C@H](O)[C@@H](O)[C@H]7O)[C@H](O)[C@H]6O[C@@H]6O[C@H](CO)[C@@H](O)[C@H](O)[C@H]6O)CC[C@]5(C)C4CC[C@]3(C)[C@H]1[C@@H]2C (stereo not given in full) | inactive
75 | O=C(OCC#CCSc1nnc(-c2cccc3ccccc23)o1)c1ccc(F)c(F)c1 | inactive
76 | COc1cccc(C2c3c(ncn(-c4ccc(C(C)(C)C)cc4)c3=N)Oc3ccc4ccccc4c32)c1 (stereo not given) | inactive
77 | O=C(O)c1ccc(O)c2ncc(NC3CCNCC3)cc12 | inactive
78 | Cc1cccc(Nc2nn3c(=O)c4ccccc4nc3s2)c1 | inactive
79 | O=S(=O)(Nc1ccccc1)c1ccc(NCc2cccc(Cl)c2O)cc1 | inactive
80 | O=C(OCC#CCSc1nnc(-c2cccc3ccccc23)o1)c1sc2ccccc2c1Cl | inactive
